Assay outcomes as filed in PubChem BioAssay.
Methyltransferases: Primary Screen for Target Class Profiling of Small Molecule Inhibitors of Methyltransferases | purified enzyme, MTase-Glo SAH luminescence; hits give low values | calls only at 40 µM | 25,000 tested, 3.9% active | AID 1745853, 2022; call rule not given here
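Each enzyme was assayed with SAM and its substrate. SAH formation detected by MTase-Glo luminescence; single-point 40 uM screen[…].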
The depositor's hits bear a star; i = inactive; + = active, no number; ! = not confirmed by another sample. Many of the other results were omitted from the sample, so hits are more common in it than they were. % is scaled to controls: 0 for no effect and ±100 for the full control effect.

SMILES	Methyltransferases
O=C(CCc1nnc2n(CCc3ccccc3)c(=O)c3ccccc3n12)N1CCN(c2ccc(Cl)cc2)CC1	i
CCC(C)NC(=O)c1ccc2c(=O)n(C(C)C)c3nn(CC(=O)Nc4ccc(C)c(F)c4)c(=O)n3c2c1 (configuration not stated)	i
COc1ccc(CCN2C(=O)c3cc4ccccc4n3CC2(C)C(=O)NC2CCCC2)c(OC)c1 (configuration not stated)	i
CCN1C(=O)c2cc(C(=O)Nc3ccccc3C)nn2CC1(C)C(=O)NC1CCCC1 (configuration not stated)	i
COc1c2c(c(C)c3c1C(=O)OC3)OC1(C)CC(O)C34OC(OC)(CC(O)C3(C)C1C2)OC4(C)C (configuration not stated)	+
O=C(CCc1nnc2n(Cc3ccc(Cl)cc3)c(=O)c3ccccc3n12)NCC1CCCO1 (configuration not stated)	i
CCCn1c(=O)c2ccc(C(=O)NC(C)CC)cc2n2c(SCC(=O)NC(C)(C)C)nnc12 (configuration not stated)	i
CC1(C(=O)NC2CCCCCCC2)Cn2c(cc3occc32)C(=O)N1C1CCCCCC1 (configuration not stated)	i
CCCc1cc2c(N3CCN(C4=NCC(C)(C)S4)CC3)ncnc2s1	+
CC1CCCCC1NC(=O)C1(C)Cn2c(ccc2-c2ccco2)C(=O)N1Cc1ccc(Cl)cc1 (configuration not stated)	i
COc1ccccc1NC(=O)c1sc(=S)n2c1[nH]c(=O)c1ccc(Cl)cc12	i
CC1(C(=O)NC2CCCCC2)Cn2c(ccc2-c2ccccc2)C(=O)N1Cc1cccc(F)c1 (configuration not stated)	i
CCCn1c(=O)c2cc(F)ccc2n2c(SCc3cccc(F)c3)nnc12	i
COc1ccc(S(=O)(=O)NCc2nc(-c3ccc(OC)c(OC)c3)no2)cc1	i
Nc1ccc(CCNc2ncnc3c2ncn3C2OC(CO)C(O)C2O)cc1 (configuration not stated)	i
CC1=CC(=O)CC(C)(C)C1(O)CCC(C)O (configuration not stated)	+
Cc1ccc(Cn2c(=O)c3ccc(C(=O)NC(C)C)cc3n3c(=O)n(C)nc23)cc1	i
CC(C)CNC(=O)c1ccc2c(=O)n(C(C)C)c3nn(Cc4ccc(F)cc4Cl)c(=O)n3c2c1	i
CCc1c(Cl)c(O)c(Cl)c(O)c1C(=O)O[C@H]1[C@H](O)[C@H](OC)[C@H](OC/C2=C\C=C\C[C@H](O)/C(C)=C\[C@H](CC)[C@@H](O[C@@H]3OC(C)(C)[C@@H](OC(=O)C(C)C)[C@H](O)[C@@H]3O)/C(C)=C/C(C)=C/C[C@@H]([C@@H](C)O)OC2=O)O[C@@H]1C	+
CC1(C(=O)NC2CCCCCCC2)Cn2c(ccc2-c2ccco2)C(=O)N1C1CCCC1 (configuration not stated)	i
COc1ccccc1CNC(=O)C1(C)Cn2nc(-c3ccccc3)cc2C(=O)N1Cc1ccc2c(c1)OCO2 (configuration not stated)	i
O=C(c1ccccc1)N1CC2(CCCN2Cc2cccnc2)Cc2ccccc21 (configuration not stated)	i
CCOc1ccc(CCNS(=O)(=O)c2ccc3[nH]c(=O)[nH]c3c2)cc1OCC	i
CC1CCCN(c2nc3c(S(=O)(=O)c4ccccc4)nnn3c3ccc(Cl)cc23)C1 (configuration not stated)	i
C=C(C(=O)O)[C@H]1C[C@]2(C)C(=O)CC[C@]23O[C@H]1C[C@@H]3C	+
SMILES	Methyltransferases
COc1ccccc1NC(=O)CSc1nnc2n(CC(C)C)c(=O)c3ccccc3n12	i
Cc1ccccc1-c1cc(O)c2c(c1)CN(C(=O)C1CCNCC1)CCO2	i
O=C(NCCCCN1CCN(c2cccc(Cl)c2Cl)CC1)c1cc2ccccc2s1	i
CC1CCN(c2cc(NC(=O)c3ccccc3)ncn2)CC1	i
O=C(O[C@H]1[C@H](Oc2ccc(O)cc2CO)O[C@H](CO)[C@@H](O)[C@@H]1O)c1ccccc1	i
COC(=O)[C@H](Cc1cccc(C(=N)N)c1)[C@@H](C)NC(=O)c1ccc(-c2cc[n+]([O-])cc2)cc1	+
OC1COC(OCC2OC(OCCc3ccccc3)C(O)C(O)C2O)C(O)C1O (configuration not stated)	+
CCCCN1C(=O)c2cc(C(=O)Nc3cc(C)ccc3OC)nn2CC1(C)C(=O)NC1CCCC1 (configuration not stated)	i
Cc1ccc(CCNC(=O)CCc2nnc3n(Cc4ccccc4)c(=O)c4ccccc4n23)cc1	i
CN1C(=O)c2cc(C(=O)NCc3ccccc3Cl)nn2CC1(C)C(=O)NC1CCCCCC1 (configuration not stated)	i
CCC(C)NC(=O)c1ccc2c(=O)n(C)c3nnc(SCC(=O)Nc4cccc(OC)c4)n3c2c1 (configuration not stated)	i
OC1(c2ccc3c(c2)c2c4n3CCN(Cc3ccccc3)C4CCC2)CCCC1 (configuration not stated)	i
COc1cccc(CN2C(=O)c3cc4occc4n3CC2(C)C(=O)NC2CCCCC2C)c1 (configuration not stated)	i
Cc1ccc(C)c(C(=O)CSc2nnc3n(CC(C)C)c(=O)c4ccc(C(=O)NC(C)C)cc4n23)c1	i
COc1ccc(S(=O)(=O)N2CCCCC2c2nc(C3CC3)n[nH]2)cc1 (configuration not stated)	i
CCC(O)C1CCN(C(=O)c2cnn3cc(CN(CC)CC)cnc23)CC1 (configuration not stated)	i
Nc1ncnc2c1ncn2[C@H]1O[C@@H](C(=O)N2CCN(CC(=O)Nc3cccc4c3CNC4=O)CC2)[C@H](O)[C@@H]1O	+
